Measurements: PubChem BioAssay AID624330 (Southern Research Specialized Biocontainment Screening …, 2012)
The campaign covered roughly 340,000 compounds. About 2,100 (0.62%) were called active.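 Rule for the calls: active = first-screen hits whose inhibition reached a set limit at any dose in the follow-up dose series; inconclusive = inhibition above the set first-screen limit but never retested; inactive = the rest.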 A selection follows. Results with a measured potency or affinity are listed apart.

The compounds below were run against Rac GTPase-activating protein 1 (Homo sapiens) (UniProt Q9H0H5) (assay: MgcRacGAP GTPase-activating activity inhibitors, confirmation, biochemical, ADP Hunter fluorescence, primary and confirmatory (AID 624330;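 note: fluorescence reports GDP produced by GAP-driven GTP hydrolysis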)). Conditions: MgcRacGAP-stimulated Rac1 GTP hydrolysis, at 30 µM, hits give high values, GST-tagged Rac1 F28L mutant substrate.
Sequence of Rac GTPase-activating protein 1 (Homo sapiens) (Q9H0H5 whole entry, looked up): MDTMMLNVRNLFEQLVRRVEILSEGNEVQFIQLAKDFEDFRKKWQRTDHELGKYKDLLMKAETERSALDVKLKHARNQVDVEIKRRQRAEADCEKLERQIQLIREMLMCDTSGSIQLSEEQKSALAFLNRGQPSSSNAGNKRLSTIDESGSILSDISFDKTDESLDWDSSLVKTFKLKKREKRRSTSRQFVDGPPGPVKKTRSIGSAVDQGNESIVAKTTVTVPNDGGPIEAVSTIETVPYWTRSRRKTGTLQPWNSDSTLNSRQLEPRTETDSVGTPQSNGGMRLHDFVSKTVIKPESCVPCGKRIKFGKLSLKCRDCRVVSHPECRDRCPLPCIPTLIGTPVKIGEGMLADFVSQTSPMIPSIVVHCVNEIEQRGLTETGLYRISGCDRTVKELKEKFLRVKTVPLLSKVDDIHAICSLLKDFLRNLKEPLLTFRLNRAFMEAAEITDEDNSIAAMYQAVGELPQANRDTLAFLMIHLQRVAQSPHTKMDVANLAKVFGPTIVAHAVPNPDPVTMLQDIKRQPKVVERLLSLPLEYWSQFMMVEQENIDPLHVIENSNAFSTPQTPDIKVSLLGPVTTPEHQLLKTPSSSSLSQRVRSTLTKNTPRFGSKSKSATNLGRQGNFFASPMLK

inhibition, inactive:
CCC(C)N(CCNC(=O)c1ccc2c(c1)NC(=O)c1ccccc1S2)C1CCCCC1 (centres undefined) 3.06%, COc1ccc(C(=O)CN2C(=O)NC3(CCCc4ccccc43)C2=O)c(OC)c1 (centres undefined) 2.84%, CN(C(=O)CSc1nnc(-c2cccc(F)c2)n1N)C1CCS(=O)(=O)C1 (centres undefined) 3.77%, Cc1csc(=O)n1CC(=O)OCC(=O)c1c(N)n(CC(C)C)c(=O)n(C)c1=O -0.27%, Cc1nc2ccccc2n1CC(=O)c1ccccc1 15.2%, Cc1nc2ccccc2c(-c2ccccc2)c1CC(=O)O 5.79%, COc1ccccc1OCC(=O)NCC1CCCN(C(=O)c2cccc(C)c2)C1 (centres undefined) 12.2%, CCN(CC)CCNc1ccc(CO)c2sc3ccccc3c(=O)c12 16.6%, CN(C)CCNc1ccc(Cl)cc1[N+](=O)[O-] -0.93%, Cc1cc(O)cc2c(=O)c3ccccc3sc12 8.36%, CCN(CC)CCNc1ccc(CO)c2oc3ccccc3c(=O)c12 16.8%, COc1ccc2sc3ccccc3c(=O)c2c1OC 2.12%, O=c1c2ccccc2sc2c(CO)ccc(NCCN3CCCCC3)c12 27.3%, CCN(CC)CCNc1ccc(CO)c2oc3cc(Cl)ccc3c(=O)c12 4.45%, CN(C)CCNC(=O)c1cc2sc3ccccc3c2s1 11.4%, Nn1c(SCC(=O)NCCC2=CCCCC2)nnc1C(F)(F)F 9.95%, Cc1cccc(NC(=O)CSc2nnc(C)n2Cc2ccccc2)c1 -8.45%, O=C(NCCc1nc(-c2ccccc2)cs1)c1ccc(Br)cc1 -0.49%, CC(=O)N(Nc1ccccc1)c1ccccc1 -0.89%, COc1ccc(C=C2C=C(C(C)(C)C)C(=O)C(C(C)(C)C)=C2)cc1OC 15.6%, CC(=O)OCCCN1c2ccccc2Nc2nnc(-c3ccccc3)cc21 6.92%, CCCCc1ccc(NC(=O)c2ccc(N(C)S(C)(=O)=O)cc2)cc1 -2.51%, CCN(CC)CCNc1cccc2sc3ccccc3c(=O)c12 19.4%, CCN(CC)CCNc1ccc(Cl)cc1[N+](=O)[O-] 4.03%, C#CCOCCOCCOCCNc1nc(N2CCN(C(=O)[C@H]([C@@H](C)CC)n3cc(CCCN=C(N)N)nn3)CC2)nc(N2CCN(C(=O)[C@H](CCCCN)n3cc(CCC(=O)O)nn3)CC2)n1 -4.54%, CCOc1ccc(CNc2ccc(N3CCN(Cc4ccccc4)CC3)cc2)cc1 30.8%, CC(=O)Nc1ccc(N2CCN(Cc3ccccc3)CC2)cc1 11.2%, O=C(CN1CCN(Cc2ccc(F)cc2)CC1)NCc1ccccc1 9.4%, O=C(CCS(=O)(=O)c1ccc(F)cc1)Nc1ccc(N2CCN(Cc3ccccc3)CC2)cc1 3.53%, Cc1ccc(NC(=O)c2ccccc2Cl)cc1-n1cnnn1 3.88%, CCOc1ccc(S(=O)(=O)NN2Cc3ccccc3C2=N)cc1 7.55%, COc1ccc(OC)c(S(=O)(=O)N(C)CC(=O)N2CCN(c3ccc(F)cc3)CC2)c1 5.44%, Cc1cc(C(=O)NC2CCCC2)on1 2.61%, COc1ccc2c(c1)C(=NNC(=O)c1ccccn1)c1cc(OC)ccc1-2 12.9%, CCOc1ccc2c(c1)C(=NNC(=O)c1ccccn1)c1cc(OCC)ccc1-2 -24.9%, Cc1cc(C)n(C(=O)CNc2cccc(Cl)c2C)n1 5.52%, N#CC1(Nc2ccc(Br)cc2)CCCC1 2.57%, Cc1ccc(NC2(C#N)CCCC2)cc1 4.1%, COc1ccc(C(CNC(=O)c2ccc(S(=O)(=O)N(C)C)cc2)N2CCCC2)cc1 (centres undefined) -5.33%, N#CC1(NC(=O)CSc2nnc3n2CCCCC3)CCCCC1 4.53%, CC(NC(=O)COC(=O)c1ccc(S(=O)(=O)N2CCOCC2)cc1)c1ccccc1 (centres undefined) -3.85%, Cc1c(NC(=O)Cc2cccs2)cccc1[N+](=O)[O-] 6.13%, Oc1cccc(/C=N/Nc2cc(N3CCOCC3)nc(N3CCOCC3)n2)c1 18.3%, CC(C)c1ccc(/C=N/Nc2cc(N3CCOCC3)nc(N3CCOCC3)n2)cc1 2.24%, Oc1ccc(/C=N/Nc2cc(N3CCCC3)nc(N3CCCC3)n2)cc1O 23.7%, Oc1ccccc1/C=N/Nc1cc(N2CCCC2)nc(N2CCCC2)n1 -4.19%, Cc1cccc(/C=N/Nc2cc(N3CCOCC3)nc(N3CCOCC3)n2)c1 -20.8%, Oc1ccc(/C=N/Nc2cc(N3CCCC3)nc(N3CCCC3)n2)cc1 7.45%, O=C(Cn1c(-c2ccccc2)noc1=O)N1CCC(Cc2ccccc2)CC1 5.27%, O=C(CNCc1ccccc1)Nc1cccc(Cl)c1Cl 27.2%, CCCCCN(C(=O)CCC(=O)OCC(=O)c1c(C)cc(C)cc1C)c1c(N)n(CCCC)c(=O)[nH]c1=O 3.32%, CCN(C(=O)c1c(N)cnn1C)c1ccccc1 -2.97%, COc1ccc(N2CCN(C(=O)COC(=O)c3cccc(S(=O)(=O)Nc4cccc(C)c4)c3)CC2)cc1 5.68%, CCOC(=O)c1oc2cccc(O)c2c1C 5.83%, CCOC(=O)c1oc2cc(C)cc(C)c2c1C 4.4%, Cc1ccc(-n2ncc3c2CC(C)(C)CC3NC(=O)c2c(C)noc2C)cc1 (centres undefined) 5.31%, CC(=O)Nc1ccc(S(=O)(=O)Nc2cc(C)cn(Cc3ccccc3)c2=O)cc1 3.18%, O=C(CN1CCN(S(=O)(=O)c2ccc(F)c(Cl)c2)CC1)N1CCc2ccccc2C1 2.62%, O=C(CN1CCN(S(=O)(=O)c2cc(C(F)(F)F)ccc2Cl)CC1)N1CCc2ccccc2C1 9.9%, O=C(CN1CCN(S(=O)(=O)c2ccc3ccccc3c2)CC1)N1CCc2ccccc2C1 10.7%, COc1ccc(S(=O)(=O)N2CCN(CC(=O)N3CCc4ccccc4C3)CC2)cc1OC 7.25%, Cc1cc(OCC(=O)NCC(c2ccc(F)cc2)N2CCOCC2)ccc1Cl (centres undefined) 3.16%, O=C(CCc1ccc(S(=O)(=O)N2CCOCC2)cc1)Oc1ccccc1 8.54%, O=C(CN1CCCCC1)Nc1c2c(nc3ccccc13)N(c1ccccc1)CC2 20.7%, CCCCc1nc2ccccc2c(NC(=O)CN2CCCC2)c1CCC 28.9%, CN(C)c1cc(NC(=O)CN2CCOCC2)c2ccccc2n1 0.97%, CN1CCN(CC(=O)Nc2cc(N(C)C)nc3ccccc23)CC1 27.1%, O=C(CN1CCCC1)Nc1c2c(nc3ccccc13)N(Cc1ccccc1)CC2 3.93%, CCCCc1nc2ccccc2c(NC(=O)CNC(C)(C)C)c1CCC 20.5%, CCCn1c(=O)c(C(=O)NCC2CCCO2)c(O)c2ccccc21 (centres undefined) 5.01%, O=C1c2ccccc2C(=O)N1CCCCNc1ccccc1 -2.64%, COC(=O)c1sc2ncccc2c1OCc1ccc(Cl)cc1 1.91%, N#C/C(=C\c1ccc2c(c1)OCCO2)C(=O)NC1CCCCC1 4%, C=CCOC(=O)COc1ccc2c(C)c(C)c(=O)oc2c1C -6.38%, COCCNC(=O)c1cc2c(=O)[nH]c3ccccc3c2s1 6.07%, CCOc1ccc(/C=N/Nc2ccc(C(F)(F)F)cc2[N+](=O)[O-])cc1O 13.1%, O=C(CCc1nc2ccccc2c(=O)[nH]1)Nc1ccc(F)c([N+](=O)[O-])c1 2.61%, CCC1=Nc2cc(C(=O)O)ccc2Sc2ccc(Cl)cc21 6.46%, Clc1ccc(C2=Nc3cc(Cl)ccc3OC2)cc1 12.9%, CCOc1ccc2nc(SCC(=O)NCc3ccc(OC)cc3)[nH]c2c1 6.56%, Cc1ccc2c(c1)N(C(=O)CCC(=O)N1CCN(c3ccccc3)CC1)CCO2 11.2%, COc1ccc(/C=N/NC(=O)CNC(=O)C2COc3ccccc3O2)cc1OC (centres undefined) 6.43%, COc1ccc(/C=N\NC(=O)CNC(=O)C2COc3ccccc3O2)cc1[N+](=O)[O-] (centres undefined) 5.39%, O=C(CNC(=O)C1COc2ccccc2O1)N/N=C\c1cccc(O)c1 (centres undefined) 3.96%, CCN(CC)c1ccc(/C=N/NC(=O)CNC(=O)C2COc3ccccc3O2)c(O)c1 (centres undefined) 5%, CCOC(=O)N1CCN(C(=O)COC(=O)c2cc(C)ccc2C)CC1 -2.55%, CCOc1ccccc1NC(=O)CN(c1ccc(C)cc1)S(=O)(=O)c1c(C)n[nH]c1C 0.88%, Cc1cc(C(=O)O)ccc1NCc1ccncc1 7.32%, COCCN(CC(=O)NC1CCCCC1)C(=O)CCCC(=O)Nc1ccccn1 -5.13%, COC(=O)c1ccc(C(=O)OC)c(NC(=S)N2CCCCC2C)c1 (centres undefined) 8.35%, O=C(CN1CCN(c2ccc(F)cc2)CC1)NC(=O)NCc1ccco1 -4.47%, COc1ccc(N2CCN(CC(=O)Nc3ccc(C)cc3Br)CC2)cc1 -18.4%, O=C(CN1CCN(c2ccccc2)CC1)NC(=O)NCc1ccco1 5.31%, Cc1ccc(NC(=O)NC(=O)CN2CCC(C(N)=O)CC2)c(C)c1 -2.71%
